Inconclusive results are not listed. Active and inactive are the calls of the source. The calls were made as follows, unless noted: active = hit-call score of the fitted dose curve at least 0.9, where 1 is the maximum; inconclusive = response in the unintended direction; inactive = score below 0.9.

A word on the AC50: it is the concentration giving half of the maximal activity seen.

Experiment [1] in a line: CCTE_Mundy_HCI_hNP1_Pro_ResponderAvgInten: CCTE's Proliferation Assay in human neuroprogenitor cells, Mundy Lab (AID 2284224). An outline of the steps: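 Human neuroprogenitors (hNP1, WA09 lineage) receive test chemical after 40 to 44 hours of attachment. A four-hour BrdU pulse begins twenty hours later, followed by fixation and high content imaging; signal is referenced to DMSO controls.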

Experiment [2] can be described thus: UKN4_HCS_LUHMES_cell_viability: Viability Assessment in the University of Konstanz (UKN) Leist Lab Neurite Outgrowth Assay in human LUHMES cells (UKN4) (AID 2284232; active = hit-call score of the fitted dose curve at least 0.9, where 1 is the maximum; inactive = score below 0.9). An outline of the steps:
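Day-2 differentiated LUHMES, 30000 cells/well, dosed ~30 min–2 h post-seeding; 24 h treatment incl. staining; Hoechst H-33342 + calcein-AM at 23.5 h; HCS imaging; DMSO-normalized, bidirectional fit.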

Experiment [3] can be described thus: CCTE_Mundy_HCI_Cortical_NOG_BPCount: CCTE's Neurite Outgrowth Assay in rat cortical cells for Branch Point Count, Mundy Lab (AID 2284237; active = hit-call score of the fitted dose curve at least 0.9, where 1 is the maximum; inactive = score below 0.9). Summed up: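 Measured 50.33 h after dosing, this morphology endpoint uses rat primary cortical cultures labelled for betaIII-tubulin. Branch points are quantified by high-content imaging, with DMSO as negative control and baseline.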

Experiment [4] is described as follows: CCTE_Mundy_HCI_hNP1_Casp3_7: CCTE's Caspase-Glo 3/7 Assay in human neuroprogenitor cells for Apoptosis, Mundy Lab (AID 2284240; active = hit-call score of the fitted dose curve at least 0.9, where 1 is the maximum; inactive = score below 0.9). An outline of the steps:
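Neuroepithelial-lineage stem cells from WA09 embryonic cells were treated with chemicals after 40–44 h of culture. Twenty-four hours later, caspase-3/7 activation was detected luminescently after a 30 min room-temperature reagent step, with DMSO as baseline.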

Experiment [5] in a line: CCTE_Mundy_HCI_hNP1_CellTiter: CCTE's Cell Titer-Glo 2 Assay in human neuroprogenitor cells for Viability, Mundy Lab (AID 2284241).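 As to AC50: a hit is a drop in ATP luminescence versus DMSO meaning reduced viability.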 Summed up: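 Measures ATP content in human neural progenitors derived from WA09 embryonic cells. Read-out at 26.5 hours after dosing, with DMSO serving as the negative control and baseline.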
A general note: In ATP-based viability assays light output follows the ATP content of the culture.

A short description of experiment [6]: IUF_NPC2c_oligodendrocyte_migration_120hr: Leibniz Research Institute for Environmental Medicine (IUF) 120-hour Neural Progenitor Cell Migration Assay for Oligodendrocyte Migration (NPC2c) (AID 2284297; active = hit-call score of the fitted dose curve at least 0.9, where 1 is the maximum; inactive = score below 0.9;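 also: O4-positive oligodendrocyte migration distance divided by radial glia migration distance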). An outline of the steps: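 Human fetal neural progenitor spheres (0.3 mm) are plated on poly-D-lysine/laminin in N2 differentiation medium and exposed for 120 h, with half-medium renewal at day 3. Oligodendrocyte (O4+) migration distance comes from ICC imaging, normalised to radial glia migration.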

Experiment [7] can be described thus: TAMU_HCS_1.5hr_SingleDonor1434_Cytotoxicity: Cytotoxicity Assessment using High-content Screening (HCS) Fluorescent Imaging for the Texas A&M University (TAMU) 1.5-hr Human Induced Pluripotent Stem Cell (iPSC)-derived Cardiotoxicity Assay (AID 2284234). Summed up: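 Nuclear counts from Hoechst 33342 imaging define cytotoxicity here, with EC10 (10% cell-count loss relative to DMSO) as point of departure. iPSC cardiomyocytes received 0.2-100 uM test chemical in 0.5% DMSO for 1.5 h at 37 C.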

Experiment [8] can be described thus: TAMU_PeakParms_SingleDonor1434_QT: Texas A&M University (TAMU) 1.5-hr Human Induced Pluripotent Stem Cell (iPSC)-derived Cardiomyocytes Calcium (Ca+2) Flux Assay for Cardiotoxicity: QT (decay-rise ratio) (AID 2284235). An outline of the steps: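 Decay/rise ratio of calcium-flux fluorescence scored after 90 min exposure (37C) of donor 1434 iPSC cardiomyocytes to 0.2–100 uM (0.5% DMSO). Beat-cessation and severe-notch points removed; POD is EC05, a 5% rise over DMSO.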

Experiment [9] can be described thus: UKN2_HCS_IMR90_cell_viability: Viability Assessment in the University of Konstanz (UKN) Leist Lab Neural Crest Cell Migration Assay in human induced IMR90 Pluripotent Stem Cells (UKN2) (AID 2284233; active = hit-call score of the fitted dose curve at least 0.9, where 1 is the maximum; inactive = score below 0.9;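 also: viability of neural crest cells differentiated from IMR90 iPSC measured by calcein-AM fluorescence imaging; cells exposed to compound for 24 h after a 24 h migration phase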). Summed up: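 cMINC format, iPSC-derived neural crest (IMR90); 24 h migration (EGF/FGF, N2-S), then 24 h toxicant. Calcein-AM/H-33342 stain 30 min; fluorescence intensity by HCS; DMSO-normalised, bidirectional fitting.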

Experiment [10] can be described thus: CCTE_Mundy_HCI_Cortical_Synap_Neur_Matur_NeuronCount: CCTE's Synaptogenesis and Neurite Maturation Assay in rat cortical cells for Neuron Count, Mundy Lab (AID 2284242).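 As to AC50: neuron number from Hoechst nuclei and MAP2 staining by high-content imaging; hits reduce neuron count versus DMSO baseline.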 An outline of the steps:
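Rat cortical cultures; AraC DIV 5; chemical dosing + media change DIV 7 to DIV 12 (288.33 h readout). Fix, Hoechst, anti-MAP2/anti-synaptophysin immunostain; HCI neuron count vs DMSO baseline.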

As to `OCC(O)CO`, the compound was called inactive in experiment [1], in experiment [2], in [3], in experiment [4], in experiment [5] and in experiment [6].
In the case of `O=C(O)CC(O)(CC(=O)O)C(=O)O`, the result in [7] and in [8] was inactive.
In the case of `Cc1occc(=O)c1O`, the result in experiment [7] and in [8] was inactive.
With `CN(C)CCCN1c2ccccc2Sc2ccc(Cl)cc21`, the outcome in experiment [1] was inactive. The AC50 in experiment [9] is 14.3 µM (active); in experiment [4], 11.6 µM (active); in experiment [5] it was 24.7 µM (active); in [10] it was 13.7 µM (active); in experiment [6], 16.1 µM (active).
For `CCc1nc(N)nc(N)c1-c1ccc(Cl)cc1`, the result in experiment [8] was inactive.
For the compound `COC(=O)[C@H]1[C@H]2C[C@@H]3c4[nH]c5cc(OC)ccc5c4CCN3C[C@H]2C[C@@H](OC(=O)c2cc(OC)c(OC)c(OC)c2)[C@@H]1OC`, the compound was called inactive in [7] and in [8].
As to `CC(=O)CC(c1ccccc1)c1c(O)c2ccccc2oc1=O` (centres undefined), the outcome in [1], in [3], in experiment [4], in experiment [10] and in experiment [6] was inactive.
With `O=C1NC(=O)C(c2ccccc2)(c2ccccc2)N1`, the result in [2], in experiment [9], in experiment [4], in experiment [10] and in [6] was inactive.

For the origin of these results see PubChem BioAssay (EPA / NIEHS).
